# High-throughput results as filed in PubChem.
# The entries come from a sample that favours hits as a whole.
# C diff growth: C. difficile growth inhibitors, primary screen, HTS. Clostridium difficile clinical isolate growth, OD600, 24 h; active compounds read low. growth activity, negative = inhibition, % at 16 µg/mL (by protocol). 0.25% of 86,000 active. AID 1259249, 2017;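 active means mean growth activity at or below -80% and every replicate also at or below -80%; inconclusive means mean at or below -80% but some replicate above -80%; inactive means mean growth activity above -80%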;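 further: 0% = DMSO wells and -100% = levofloxacin 16 µg/mL wells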
# T cruzi growth-1: T. cruzi intracellular proliferation inhibitors, primary screen, cell-based, beta-gal Tulahuen parasites, NIH3T3 host, luminescence; T. cruzi beta-gal in NIH3T3, GalScreen luminescence, 90 h; inhibition, % at 8.34 µM; 5.9% of 77,000 active;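 active means mean inhibition above about 93%, with at least 55% of replicates each passing it, limit read from the data, passing the limit was not always enough; inconclusive means only one of those two conditions holds; inactive means neither condition holds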
# T cruzi growth-2: T. cruzi intracellular proliferation inhibitors, confirmation, cell-based, NIH3T3 host, beta-gal parasite, luminescence, cherry-pick. shares compounds with T cruzi growth-1. T. cruzi beta-gal in NIH3T3, GalScreen luminescence, 90 h. inhibition, % at 8.35 µM. 72% of 5,600 active. AID 651739, 2012;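 active means mean replicate inhibition above about 95% and at least 55% of replicates individually reaching it, limit read from the data; inconclusive means only one of the two criteria is met; inactive means neither criterion is met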
# T cruzi growth-3: inhibitors of intracellular T. cruzi replication, confirmation, NIH3T3 host cells, beta-gal parasites, cherry-pick, set 2; shares compounds with T cruzi growth-1; T. cruzi beta-gal in NIH3T3, GalScreen luminescence, 90 h; inhibition, % at 2.09 µM; 21% of 5,600 active;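 active means mean inhibition above about 95%, with at least 55% of replicates also reaching it, limit read from the data; inconclusive means meets just one of the two conditions; inactive means meets neither condition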;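 further: plate controls were neutral control median for no effect and positive control median for full effect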
# NIH3T3 tox: cytotoxicity in mouse NIH/3T3 fibroblasts, confirmation, cytotoxicity control for T. cruzi proliferation inhibitor project, cell-based, cherry-pick, single point | shares compounds with T cruzi growth-1 | NIH/3T3 viability, CellTiter-Glo ATP luminescence, 90 h | cytotoxicity (signal decrease), % at 8.35 µM | 14% of 5,600 active | AID 651742, 2012;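 active means mean signal decrease across replicates above about 35% based on untreated-well scatter, with enough replicates individually passing, limit read from the data; inconclusive means no rule stated though some were filed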;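 further: 0% = median of neutral control wells and 100% = median of positive control wells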
# 3T3 cytotox 2: NIH/3T3 fibroblast cytotoxicity, confirmation, cytotoxicity control, cell-based, cherry-pick, single point, set 2 | shares compounds with T cruzi growth-1 | NIH/3T3 viability, CellTiter-Glo ATP luminescence, 90 h | inhibition, % at 24.9 µM | 56% of 5,600 active | AID 651744, 2012;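 active means mean loss of cell viability signal at or above a set limit, and enough replicates individually reaching it; inconclusive means meets only the mean limit or only the replicate share; inactive means meets neither condition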;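 further: 0% = median of neutral control wells and 100% = median of positive control wells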
# An asterisk follows results filed as active; ? = inconclusive; nt = no result shown.
SMILES,C diff growth,T cruzi growth-1,T cruzi growth-2,T cruzi growth-3,NIH3T3 tox,3T3 cytotox 2
C[C@H](CO)N1C[C@H](C)[C@@H](CN(C)Cc2ccc(Oc3ccccc3)cc2)Oc2c(NC(=O)Nc3ccc(C(F)(F)F)cc3)cccc2C1=O,3.9,128.7*,101.3*,88.7,8.1,104.3*
C[C@H](CO)N1C[C@H](C)[C@H](CN(C)C(=O)Nc2ccc(F)cc2)OCCCC[C@H](C)Oc2ccc(NC(=O)C3CCCCC3)cc2C1=O,6.2,74.6,nt,nt,nt,nt
CO[C@H](CN(C)CC1CCOCC1)[C@H](C)CN(C(=O)Nc1ccc(F)cc1)[C@H](C)CO,nt,3.7,nt,nt,nt,nt
C[C@@H]1CCCCO[C@@H](CN(C)Cc2ccc(Cl)c(Cl)c2)[C@H](C)CN([C@H](C)CO)C(=O)c2cc(NS(=O)(=O)c3ccccc3)ccc2O1,0.1,99.1,nt,nt,nt,nt
COc1ccccc1-c1ccc2c(c1)O[C@H](CN(C)S(=O)(=O)c1ccccc1)[C@H](C)CN([C@H](C)CO)S2(=O)=O,8.4,95.0*,104.6*,41.7,24.8,36.7*
CC(C)C#Cc1ccc([C@H]2[C@H](C#N)N(C(=O)c3ccccn3)[C@H]2CO)cc1,-5.2,81.0,nt,nt,nt,nt
C[C@@H]1CN([C@@H](C)CO)S(=O)(=O)c2ccc(C3=CCCCC3)cc2O[C@@H]1CN(C)Cc1ccncc1,-7.6,101.6*,99.0*,92.2,?,78.4*
C[C@H]1CN([C@@H](C)CO)S(=O)(=O)c2ccc(-c3cccc(F)c3)cc2O[C@H]1CN(C)C(=O)Nc1cc(F)ccc1F,5.5,112.0*,104.7*,102.3*,62.8*,42.2*
C/C=C/c1ccc2c(c1)O[C@H](CN(C)Cc1ccccc1)[C@@H](C)CN([C@@H](C)CO)S2(=O)=O,7.7,116.5*,100.5*,103.6*,14.1,103.9*
CNC(=O)C[C@H]1CC[C@@H]2[C@@H](COc3ccc(NC(=O)Nc4ccc(F)c(F)c4)cc3C(=O)N2C)O1,-3.1,13.9,nt,nt,nt,nt
C/C=C/c1ccc2c(c1)O[C@@H](CN(C)Cc1cncnc1)[C@@H](C)CN([C@@H](C)CO)S2(=O)=O,-2.3,nt,nt,nt,nt,nt
C[C@@H]1CN([C@@H](C)CO)S(=O)(=O)c2ccc(-c3ccccc3)cc2O[C@@H]1CN(C)Cc1ccccc1,3.2,121.1*,102.9*,105.7*,47.9*,104.8*
CC(C)(O)C#Cc1ccc([C@H]2[C@@H](CO)N3CCCCN(C(=O)c4cccc(F)c4)C[C@H]23)cc1,9.0,109.9*,35.7,-21.9,-1.5,5.0
C/C=C/c1ccc([C@H]2[C@@H](C#N)N(S(=O)(=O)c3cccc(F)c3)[C@H]2CO)cc1,4.6,94.7,nt,nt,nt,nt
C[C@H](CO)N1C[C@H](C)[C@H](CN(C)C(=O)Nc2cc(F)ccc2F)Oc2cc(-c3cccc(C#N)c3)ccc2S1(=O)=O,-0.7,nt,nt,nt,nt,nt
COc1ccc2c3c(n(C)c2c1)[C@H](CO)N(CC1CCCC1)CC31CCN(C(=O)CN(C)C)CC1,3.8,nt,nt,nt,nt,nt
COc1cccc(S(=O)(=O)N(C)C[C@H]2Oc3ncc(-c4cccc(C(=O)N(C)C)c4)cc3C(=O)N([C@H](C)CO)C[C@H]2C)c1,-4.2,-16.1,nt,nt,nt,nt
CN(C)CC(=O)N1[C@H](C#N)[C@@H](c2ccc(C#CC3CC3)cc2)[C@H]1CO,6.5,15.8,nt,nt,nt,nt
C[C@@H]1CN([C@@H](C)CO)C(=O)c2cccc(NC(=O)Nc3ccc(C(F)(F)F)cc3)c2O[C@H]1CN(C)S(=O)(=O)c1cn(C)cn1,nt,5.2,nt,nt,nt,nt
O=C(Nc1ccc2c(c1)[C@H]1C[C@H](CC(=O)N3CCOCC3)O[C@H](CO)[C@H]1O2)NC1CCCC1,0.7,-15.8,nt,nt,nt,nt
C[C@@H]1CN([C@H](C)CO)C(=O)c2cc(-c3cccnc3)cnc2O[C@H]1CN(C)Cc1ccc(Oc2ccccc2)cc1,-0.3,89.4,nt,nt,nt,nt
C[C@@H]1CN([C@H](C)CO)S(=O)(=O)c2ccc(C#CCN(C)C)cc2O[C@H]1CN(C)Cc1ccc2c(c1)OCO2,1.1,105.4*,99.9*,69.1,58.5*,107.0*
C[C@H]1CN([C@@H](C)CO)S(=O)(=O)c2ccc(-c3ccc(C(=O)N(C)C)cc3)cc2O[C@H]1CN(C)C(=O)C1CC1,nt,69.2,nt,nt,nt,nt
O=C(C[C@H]1CC[C@@H]2NC[C@@H](O)COC[C@H]2O1)Nc1nccs1,-4.1,-28.1,nt,nt,nt,nt
C[C@H](CO)N1C[C@H](C)[C@H](CN(C)Cc2ccc(Oc3ccccc3)cc2)Oc2ccc(NC(=O)Nc3ccc4c(c3)OCO4)cc2C1=O,18.2,110.3*,102.3*,6.9,-6.9,32.0*
SMILES,C diff growth,T cruzi growth-1,T cruzi growth-2,T cruzi growth-3,NIH3T3 tox,3T3 cytotox 2
COc1ccccc1-c1ccc2c(c1)O[C@@H](CN(C)S(=O)(=O)c1ccccc1)[C@@H](C)CN([C@@H](C)CO)S2(=O)=O,2.0,80.2*,101.1*,99.4*,?,41.9*
C[C@@H]1CN([C@H](C)CO)C(=O)Cc2cc(NS(=O)(=O)c3cccs3)ccc2O[C@H]1CN(C)S(=O)(=O)c1cccs1,nt,23.1,nt,nt,nt,nt
Cc1cccc(-c2ccc([C@H]3[C@@H](CO)N4CCCCN(C(=O)c5ccc6c(c5)OCO6)C[C@@H]34)cc2)c1,-4.6,?,110.8*,99.1*,?,90.2*
CN1c2ccc(Br)cc2[C@H]2[C@H](CCN2S(=O)(=O)c2ccccc2F)[C@@H]1CO,7.0,93.3*,106.6*,10.8,13.7,15.3
COc1cccc(-c2ccc([C@@H]3[C@@H](CO)N4CCCCN(C(=O)c5ccc6c(c5)OCO6)C[C@H]34)cc2)c1,-7.3,92.5,nt,nt,nt,nt
CN(C)C(=O)C[C@@H]1CC[C@H]2[C@@H](COC[C@H](O)CN2CC2CCCC2)O1,3.5,-61.3,nt,nt,nt,nt
C[C@H](CO)N1C[C@H](C)[C@H](CN(C)S(=O)(=O)c2cccs2)Oc2c(NC(=O)Nc3ccc(F)cc3)cccc2C1=O,14.5,4.0,nt,nt,nt,nt
C[C@H]1CN([C@@H](C)CO)S(=O)(=O)c2ccc(C#Cc3ccncc3)cc2O[C@H]1CN(C)S(=O)(=O)c1ccc(F)cc1,9.8,118.3*,101.8*,67.0,?,11.4
